Drawing on PubChem BioAssay, this text covers z-score for 29 molecules.

Unmarked numbers belong to inactive results. Activity calls are given as the source filed them.

The nature of the assay: CREB reporter modulators under forskolin, primary screen, cell-based, PC12, CRE-LacZ reporter, forskolin-stimulated (AID 1146).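 Further: PC12 cells with 6xCRE LacZ reporter stimulated by forskolin 10 µM; beta-galactosidase reporter signal reflecting CREB driven transcription.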 The conditions noted are these: luminescence, 4.5 h, higher = more signal, called active from +8 up or from −8 down.
`COc1ccc([Si](C)(C)[C@@H]2[C@@H](CCO)O[C@]3(C(=O)N(Cc4cccc(N5CCOC5=O)c4)c4ccccc43)[C@H]2C)cc1`: the z-score is -0.905.
For the molecule `COCCOC(=O)N1C(=O)[C@@]2(c3ccccc31)[C@H](C(N)=O)[C@H]1C(=O)O[C@H](c3ccccc3)[C@H](c3ccccc3)N1[C@@H]2c1ccc(O)cc1`, the z-score is 0.06.
For `O=C1C[C@@](C(=O)NCc2ccccc2)(c2ccc([N+](=O)[O-])cc2)[C@@H](c2ccc(CO)cc2)N1CC12CC3CC(CC(C3)C1)C2` the value was -0.841.
For the molecule `COCC(=C=CC[C@H](O)c1cccc(OCCO)c1)CCO`, the z-score was 0.324.
`COCCCNC(=O)[C@@]1(Cc2ccccc2CN=[N+]=[N-])N=C(c2ccc(OCCCO)cc2)O[C@H]1c1ccccc1CN=[N+]=[N-]`: the z-score was -1.68.
Consider `COC(=O)[C@]1(Cc2ccccc2)N=C(c2ccc(OCCCO)cc2)O[C@@H]1c1ccccc1N=[N+]=[N-]`, for which the z-score was -1.47.
As for `COC(=O)[C@@]1(Cc2ccc(F)cc2)[C@H]2c3cc(C(=O)N(C)C)n(Cc4ccc(C)o4)c3C[C@H]2CN1C(=O)c1ccccc1`, the figure is -0.554.
Turning to `CC(C)=CCCC(C)=CC(O)C1C=CC2C(=O)N(c3ccccc3)C(=O)C2N1Nc1ccc(C(C)C)cc1` (centres undefined), the z-score is 0.204.
As to `COc1ccccc1CN1C(=O)c2ccccc2[C@@H](C(=O)NCc2ccccc2)[C@@H]1c1ccc(CO)cc1`, the z-score was -1.35.
In the case of `CC#CC(=O)Oc1ccc(Br)cc1C=CC(=O)OCC`, the z-score was 32.2 (active).
Regarding `O=C(NC1CC1)[C@@H]1c2ccccc2C(=O)N(C2Cc3ccccc3C2)[C@H]1c1ccc(CO)cc1`, the z-score was -0.987.
Consider `COCCCNC(=O)[C@@H]1c2ccccc2C(=O)N(Cc2ccccc2OC)[C@H]1c1ccc(CO)cc1`, for which the z-score is 0.715.
`O=C(O)[C@H](Cc1ccccc1)n1cc(-c2ccccc2)nn1`: the z-score was 0.219.
Regarding `C=CC[C@]1(C(=O)NCc2ccccc2)N=C(c2ccc(OCCCO)cc2)O[C@H]1c1ccccc1CN=[N+]=[N-]`, the z-score was -0.116.
Turning to `CN1C(=O)C2C=CC(C(O)c3ccc(F)cc3)N(N(c3ccccc3)c3ccccc3)C2C1=O` (centres undefined), the z-score is 0.677.
As for `C=CCC(OC(C)=O)[C@@H]1[C@@H](N(Cc2ccc(-c3cccc(C(F)(F)F)c3)o2)C(=O)Cc2ccc(OC)cc2)c2cc(OCCCO)ccc2N1C(=O)c1ccc2ccccc2c1` (some centres undefined), the figure is 1.52; as for `CN(C)CCCCCCNC(=O)[C@@H]1C[C@@H]2C(=O)N[C@@H](CCCC[N+](C)(C)C)C(=O)N2[C@@H]1c1ccc(O)cc1`, -0.0457; as for `CC(C)CNC(=O)[C@@]1(Cc2ccccc2I)c2ccccc2C(=O)N(Cc2ccccc2C(F)(F)F)[C@H]1c1ccc(CO)cc1`, 1.04.
As for `C=CC[C@]1(C(N)=O)N=C(c2ccc(OCCCO)cc2)O[C@H]1c1ccccc1`, the z-score was -0.806.
`COCCCNC(=O)[C@@]1(Sc2ccc(C)cc2)CC(=O)N(Cc2ccccc2Cl)[C@@H]1c1ccc(CO)cc1`: the z-score was 1.09.
For `CCCC=C(CCC)[C@@H](NC(=O)OCC(C)C)c1ccccc1` the value was 1.43; for `OCC1C=C(/C=C/c2ccccc2)CN1Cc1ccccc1Br` (centres undefined), -0.181; for `CN1C(=O)C2C=CC(C(O)C=Cc3ccc([N+](=O)[O-])cc3)N(Nc3ccccc3)C2C1=O` (centres undefined), 0.528.
For `COC(=O)[C@@]1(Cc2ccccc2)[C@H]2c3cc(C(=O)N4CCCC4)n(Cc4ccc(O)c(OC)c4)c3C[C@H]2CN1C(=O)c1ccccc1`, the z-score was 0.333.
Consider `CN(C)CCCCCCNC(=O)[C@@H]1C[C@@H]2C(=O)N3CCC[C@H]3C(=O)N2[C@@H]1c1ccc(O)cc1`, for which the z-score was -0.439.
Consider `C[N+](C)(C)CCCC[C@@H]1NC(=O)[C@H]2C[C@@H](C(=O)NCCCCCCNC(=O)CS)[C@@H](c3ccc(O)cc3)N2C1=O`, for which the z-score was -0.549.
Turning to `COC(=O)C(CC#Cc1ccc2c(c1)[C@]1(C(=O)N2)[C@H](c2ccccc2OCCO)N2[C@H](c3ccccc3)[C@H](c3ccccc3)OC(=O)[C@H]2[C@@H]1C(=O)O)C(=O)OC`, the z-score is 1.86.
As for `NCCCCCNC(=O)[C@H]1C[C@H]2C(=O)N3CCC[C@H]3C(=O)N2[C@H]1c1ccc(O)cc1`, the figure is 0.165.
Turning to `C=CCC(OC(C)=O)[C@@H]1[C@@H](N(Cc2ccc(-c3ccccc3)cc2)C(=O)Cc2ccc(F)cc2)c2cc(OCCCO)ccc2N1C(=O)c1ccc2ccccc2c1` (some centres undefined), the z-score is 0.601.
